Screening results as filed in PubChem.
Rab9 promoter act: qHTS Assay for Rab9 Promoter Activators | Huh7 Rab9 promoter-luciferase reporter, luminescence, 24 h | 2.8% of 320,000 active | Potency, µM (doses to about 9.22 µM), inactives show top-dose activation, negative = inhibition, most hits filed as activators | AID 485297, 2010; note: % of control where 0% means no effect; nearly all actives have a fitted effect of over 60% in size
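Using Huh7 cells stably transfected with Rab9 promoter–luciferase, compounds were incubated 24 h at 37 °C, 5% CO2; luciferase luminescence was read 10 min after reagent addition.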
SMN2 splice enh: qHTS Assay for Enhancers of SMN2 Splice Variant Expression; HEK293 SMN2-luciferase splicing reporter, luminescence, 30-36 h; Potency, µM (doses to about 46.1 µM), for inactives: at the highest dose activity change, positive = activation, actives largely listed as activators; 2.8% of 210,000 active; note: % of control where 0% means no effect; nearly all actives have a fitted effect of over 55% in size
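HEK293 cells carry an SMN2 minigene-luciferase reporter in which exon 7 inclusion puts luciferase in frame. Cells were seeded at 2000 cells/well, attached for 10-12 hours, then exposed to compounds for 30-36 hours at 37C before ONE-Glo luminescence.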
NPC1 prom act: qHTS Assay for NPC1 Promoter Activators. Huh7 NPC1 promoter luciferase reporter, 24 h. 2.4% of 320,000 active. Potency, µM (doses to about 9.22 µM), inactives show top-dose activation, most hits filed as activators; note: % of control where 0% means no effect; nearly all actives have a fitted effect of over 60% in size
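Stable NPC1-promoter luciferase Huh7 line; cpd (DMSO) 24 h, 37 °C, 5% CO2; Amplite luciferase reagent 10 min RT; luminescence readout. qHTS format.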
ELG1 genotoxic: qHTS screen for small molecules that induce genotoxicity in human embryonic kidney (HEK293T) cells expressing luciferase-tagged ELG1; HEK293T ELG1-luciferase reporter, luminescence, 16 h; Potency, µM (titrated, usually from 46 µM), inactives show at the top dose activity change, positive = activation, hits mostly activators; 1.3% of 330,000 active; note: % of control where 0% means no effect; nearly all actives have a fitted effect of over 60% in size
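HEK293T cells expressing luciferase-tagged ELG1 were exposed to compound or DMSO vehicle for 16 hr at 37 °C and 5% CO2. Luciferase activity was then measured with ONE-Glo after 30 min at room temperature.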
Luc counter: Counterscreen for Luciferase (Kinase-Glo TM) Inhibition; Luciferin 4-monooxygenase (Photuris pensylvanica), Q27757; Kinase-Glo luciferase, ATP luminescence, 8 min; Potency, µM (doses to about 38.3 µM), for inactives: at the top dose activity change, negative = inhibition, usual class: inhibitors; 0.28% of 200,000 active; AID 1379, 2008; note: % is set by controls: 0 for no effect and ±100 for the full control effect; nearly all actives have a fitted effect of over 60% in size
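Inhibition of Kinase-Glo luciferase light generation was assessed at 10 uM ATP in pH 7.2 imidazole buffer, with luminescence measured after eight minutes at ambient temperature.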
FLuc modulator: qHTS profiling assay for firefly luciferase inhibitor/activator using purifed enzyme and Km concentrations of substrates (counterscreen for miR-21 project) | AID 588342, 2011 | purified FLuc, Km substrates, luminescence inhibition | 6.9% of 360,000 active | Potency, µM (titrated, usually from 57.5 µM), without a hit: at the highest dose activity change, negative = inhibition, usual class: inhibitors | Luciferin 4-monooxygenase (Photinus pyralis), P08659;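 note: plate controls were vehicle for no effect and reference inhibitor for full effect; nearly all actives have a fitted effect of over 55% in size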
Target sequence (P08659 whole entry, looked up): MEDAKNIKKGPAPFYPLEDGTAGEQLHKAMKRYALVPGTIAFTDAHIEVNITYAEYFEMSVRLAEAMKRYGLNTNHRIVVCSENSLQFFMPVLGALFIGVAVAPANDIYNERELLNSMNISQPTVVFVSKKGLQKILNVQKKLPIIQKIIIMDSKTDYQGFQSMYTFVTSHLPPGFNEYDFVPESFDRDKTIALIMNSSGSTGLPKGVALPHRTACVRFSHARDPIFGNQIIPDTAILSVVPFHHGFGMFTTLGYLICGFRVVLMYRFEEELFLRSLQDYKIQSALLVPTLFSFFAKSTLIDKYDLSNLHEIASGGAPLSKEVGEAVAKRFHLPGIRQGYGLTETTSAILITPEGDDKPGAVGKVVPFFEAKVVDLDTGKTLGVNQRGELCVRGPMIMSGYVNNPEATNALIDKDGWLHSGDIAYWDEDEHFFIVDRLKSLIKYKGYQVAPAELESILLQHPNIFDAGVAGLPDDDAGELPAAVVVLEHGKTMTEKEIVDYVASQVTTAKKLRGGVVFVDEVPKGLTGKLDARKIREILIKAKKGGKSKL
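Biochemical qHTS of compounds, final roughly 60 µM downward over six points, against 10 nM purified firefly luciferase using Km concentrations of substrates (10 uM D-luciferin, 10 uM ATP) in Tris acetate pH 7.5 buffer; luminescence output.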
Active calls of the source: *; ? = inconclusive; · = no result given; [ ] = remark or other dose. A selection: hits, their analogues and other compounds. The true share with any hit is near 7.4%. Calls come from the whole dose curve; as a rule, active = well fitted curve in the direction sought with a large enough effect; inconclusive = small, poorly fitted or top-dose-only effect, or another doubt; inactive = no such curve, though single readings can be large; an effect the other way counts as inactive or inconclusive. Potency is the fitted concentration of half-maximal effect.

SMILES	Rab9 promoter act	SMN2 splice enh	NPC1 prom act	ELG1 genotoxic	Luc counter	FLuc modulator
CCOCCCn1c(SCc2nc3ccccc3s2)nc2ccccc2c1=O	15.6%	-109.1%	15.3%	-7.9%	-4.9%	16.9µM*
O=C(Nc1ccc(Cl)cc1)Nc1ccccc1C(=O)O	0.447µM*	12.6µM*	0.355µM*	?	12.6µM*	0.477µM*
Oc1c(C(c2ccccc2Cl)N2CCC(O)CC2)sc2nc(-c3ccco3)nn12 (configuration not stated)	·	·	·	·	·	-15.9%
COc1ccccc1-n1cnc2cc(NCc3ccccc3O)ccc21	13.4%	·	-1.9%	5.6%	·	?
CC(NC(=O)c1ccc(F)cc1)c1nc2ccccc2[nH]1 (configuration not stated)	·	-0.9%	·	·	·	1.0%
CCOc1ccc2nc(N3CCCC(C(=O)NCCc4ccc(OC)cc4OC)C3)sc2c1 (configuration not stated)	·	14.1µM*	·	·	·	?
CC(=O)c1cnc2sccn2c1=O	3.4%	-5.8%	-3.2%	0.5%	-1.7%	-2.5%
COc1cc(SC)ccc1C(=O)OCC(=O)NC1CCCC1	?	-3.6%	1.1%	?	-0.5%	23.9µM*
O=C(Nc1ccc2c(c1)OCO2)c1ccc(Br)s1	1.58µM*	12.6µM*	1.78µM*	1.84µM*	-1.5%	3.38µM*
Clc1ccc(C2Nc3cccc4cccc(c34)N2)cc1Cl	15.9%	·	25.5%	-3.0%	·	23.9µM*
CCOC(=O)c1c(NC(=O)/C=C/c2ccc(C)o2)sc(C)c1C	22.9%	·	24.9%	-1.0%	·	-14.3%
C=C(C)Cn1c(SCC(=O)c2ccccc2)nc2sc3c(c2c1=O)CCCC3	·	5.62µM*	·	·	·	-1.3%
COC(=O)c1ccccc1NC(=O)c1ccc(COc2ccccc2)o1	·	-12.2%	·	·	-2.7%	1.1%
CCc1c(CN2CCN(c3cccc(C)c3C)CC2)csc1C	·	·	·	·	·	-0.9%
Cc1cccc(-n2c3nc(=O)[nH]c(=O)c-3cc3c(Cl)cccc32)c1C	·	4.7%	·	·	·	-5.5%
N#CCCS(=O)(=O)c1ccccc1	·	17.1%	·	·	-2.8%	·
Cc1cccc(Cn2c(C)c(CNC3CCCCC3)c(C(=O)O)c2C)c1	·	2.3%	·	·	·	2.1%
CCCOc1ccc(-c2nc(N3CCN(C)CC3)c3ccccc3n2)cc1	3.16µM*	·	?	?	·	4.78µM*
COc1ccc(/C=C2\C(=O)NC(=S)N2C(=O)c2ccc(F)cc2)cc1	-2.5%	-20.7%	-1.1%	-1.0%	1.8%	12µM*
Cc1cc(C=C2C(=O)CCCC2=O)c(C)n1-c1ccccc1	-0.1%	4.4%	1.0%	1.8%	-0.3%	16.9µM*
CCN(C(C)=O)c1nnc(CSc2nc3ccccc3s2)s1	?	-19.8%	?	8.2µM*	1.4%	?
O=C(O)c1cccc(COc2ccc3c(c2)CCC3)c1	3.16µM*	·	3.55µM*	?	·	0.0675µM*
Cc1ccnc(SCC(=O)N2CCc3ccccc32)n1	2.82µM*	·	3.16µM*	?	·	?
c1ccc(SCCc2ccncc2)cc1	-1.4%	-21.7%[9.22 µM]	10.8%	0.7%	-1.3%[7.66 µM]	-22.3%
CC(C)CCNC(=O)c1ccc(-c2ccccc2)cc1	3.55µM*	7.94µM*	?	?	-2.6%	9.53µM*
COc1ccc(C(CNC(=O)c2ccco2)N2CCOCC2)cc1 (configuration not stated)	3.0%	·	-1.8%	6.7%	·	·
C=C(C)CNC(=O)CCc1nnc(Cc2cccc(C(F)(F)F)c2)o1	?	11.2µM*	20.4%	18.3µM*	-1.9%	21.3µM*
